HCV inh: inhibitors of hepatitis C virus infection | Potency, µM (doses to about 41.8 µM), hits mostly inhibitors | 340,000 tested, 3.4% active | Huh7.5.1 HCVcc-Cre infection, luciferase reporter, 44 h
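Seed cells (1,000/well) for 4 h; treat with compound and infect with HCVcc-Cre, moi about 0.5. Incubate 44 h, then detect luciferase activity.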
HCMV inh: blocks human cytomegalovirus replication | HFF cells, HCMV-luciferase reporter, 72 h; active compounds read low | activity change, negative = inhibition, % at 57.5 µM | 410,000 tested, 4.5% active; in the data active = activity change below about -60%; inconclusive = no clear call, values can overlap the other calls; inactive = above about -39%
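Compounds were evaluated in HFFs infected with an HCMV luciferase reporter virus (MOI 1 PFU/cell). Luciferase in lysates collected 72 h post infection served as the replication measure.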
Pf growth 96h: P. falciparum growth inhibition at 96 hours. AID 504834. Potency, µM (titrated, usually from 28.7 µM), actives largely listed as inhibitors. 320,000 tested, 6.9% active. P. falciparum luciferase reporter growth, 96 h
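Delayed-death screen, second-generation endpoint: infected erythrocytes, 2% hematocrit, 0.05% parasitemia final; 96 hours at 37 C, 5% CO2; luciferase detection reagent; luminescence decrease equals reduced growth.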
Pf growth 48h: inhibits P. falciparum growth in the first generation, 48 h; P. falciparum luciferase growth in erythrocytes, 48 h; Potency, µM (doses to about 28.7 µM), usual class: inhibitors; 310,000 tested, 5.9% active
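Parasite viability was followed by luminescence of a genomically integrated firefly luciferase. Cultures held 0.1% parasitemia at 2% hematocrit (final), incubated under 5% CO2 at 37 C.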
Sm TGR block: inhibitors of Schistosoma mansoni thioredoxin glutathione reductase; Q962Y6; purified TGR, DTNB reduction, TNB absorbance 405 nm; Potency, µM (top dose mostly 114 µM), actives largely listed as inhibitors; 360,000 tested, 3% active; also: nearly all actives have a fitted effect of over 60% in size
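Kinetic colorimetric format: TGR-catalysed, NADPH-driven DTNB reduction monitored via TNB absorbance. Enzyme dispensed at 20 nM; compound exposure 15 min at room temperature before reaction start.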
SARS PLP yeast: blocks SARS-CoV papain-like protease in a yeast assay; S. cerevisiae expressing SARS-CoV PLpro, growth rescue; Potency, µM (highest dose often 32.9 µM), most hits filed as activators; 330,000 tested, 0.19% active; calls by dose curve; also: nearly all actives have a fitted effect of over 55% in size
A number is an active result; [ ] = another dose, or the depositor's remark. Hits are enriched below; roughly 15% of the tested compounds scored in any of these assays. Unless noted, calls follow the shape of the dose curve; as a rule, active = well fitted curve in the direction sought with a large enough effect; inconclusive = small, poorly fitted or top-dose-only effect, or another doubt; inactive = no such curve, though single readings can be large; an effect the other way counts as inactive or inconclusive.

How did CCCC(=O)OCc1cnc(C)c2oc(=O)c(C(=O)Nc3ccccc3)cc12 do in these assays?
HCMV inh: inactive; Sm TGR block: inactive

What do the screens show for `Cc1ccccc1C(=O)Nc1ccnn1C1CCN(C(=O)c2cnsn2)CC1`?
HCV inh: inactive; HCMV inh: inactive; Pf growth 96h: inactive; Pf growth 48h: inactive; Sm TGR block: inactive; SARS PLP yeast: inactive

Results for FC(F)(F)COc1nc(N/N=C/c2cccnc2)nc(N2CCCCC2c2ccccn2)n1 (centres undefined) ?
HCV inh: inconclusive; HCMV inh: -71.7; Pf growth 96h: 9.28µM; Pf growth 48h: 11.7µM; Sm TGR block: inactive; SARS PLP yeast: inactive

Results for CCOc1ccc(N(C(=O)c2snc(C(N)=O)c2N)C(C(=O)NC2CCCC2)c2ccncc2)cc1 (centres undefined) ?
HCV inh: inconclusive; HCMV inh: inconclusive; Pf growth 96h: inconclusive; Pf growth 48h: inactive; Sm TGR block: inactive; SARS PLP yeast: inactive

How did N#CC(C#N)=Cc1cn(-c2ncc(C(F)(F)F)cc2Cl)c2ccccc12 do in these assays?
HCV inh: inactive; HCMV inh: inactive; Pf growth 96h: inactive; Pf growth 48h: inactive; Sm TGR block: 7.1µM; SARS PLP yeast: inactive

What do the screens show for `O=C(COC(=O)c1ccccn1)Nc1ccc(S(=O)(=O)N2CCOCC2)cc1`?
HCV inh: inactive; HCMV inh: inactive; Pf growth 96h: inactive; Pf growth 48h: inactive; Sm TGR block: inactive; SARS PLP yeast: inactive

How did CC(C)(C)C(=O)N1CCN(c2ccc(NC(=O)c3ccc([N+](=O)[O-])o3)cc2)CC1 do in these assays?
HCV inh: inconclusive; HCMV inh: -98.5; Pf growth 96h: 7.38µM; Pf growth 48h: inconclusive; Sm TGR block: inactive; SARS PLP yeast: inactive

How did CC(C)CC1NC(=O)N(CC(=O)Nc2cc(F)ccc2F)C1=O (centres undefined) do in these assays?
HCV inh: inactive; HCMV inh: inactive; Pf growth 96h: inactive; Pf growth 48h: inactive; Sm TGR block: inactive; SARS PLP yeast: inactive

Results for CSc1nc2c(c(=O)[nH]1)C(c1cccc(Br)c1)CC(=O)N2 (centres undefined) ?
HCV inh: inactive; HCMV inh: inconclusive; Pf growth 96h: inactive; Pf growth 48h: inactive; Sm TGR block: inactive; SARS PLP yeast: inactive

How did COC(=O)C(C)Sc1ccc2nnc(-c3ccc(F)cc3)n2n1 (centres undefined) do in these assays?
HCV inh: inactive; HCMV inh: inactive; Pf growth 96h: inactive; Pf growth 48h: inactive; Sm TGR block: inactive; SARS PLP yeast: inactive

How did O=C(c1cc(C2CC2)nn1-c1ccccc1)N1CCN(c2ccc(O)cc2)CC1 do in these assays?
HCV inh: inconclusive; HCMV inh: inactive; Pf growth 96h: inconclusive; Pf growth 48h: 10µM; Sm TGR block: inconclusive; SARS PLP yeast: inactive

What do the screens show for `CSc1nnc(-c2ccccc2Cl)n1N`?
HCV inh: inactive; HCMV inh: inactive; Pf growth 96h: 10µM; Pf growth 48h: inactive; Sm TGR block: inactive; SARS PLP yeast: inactive

Results for c1ccc(OCCOCCOc2ccccc2)cc1 ?
HCV inh: 1.1µM; HCMV inh: inactive

Results for COc1cccc(NC(=O)CN(C)C(C)C(=O)N2CCCCC2)c1 (centres undefined) ?
HCV inh: inactive; HCMV inh: inactive; SARS PLP yeast: inactive

How did COCC(=O)Nc1sc2c(c1C(=O)OC)CCCC2 do in these assays?
HCV inh: 7.08µM; HCMV inh: inactive; Pf growth 96h: inactive; Pf growth 48h: inactive; Sm TGR block: inactive; SARS PLP yeast: inactive

Results for Cc1ccc(-c2nc(NCc3ccco3)c3ccccc3n2)cc1 ?
HCV inh: inconclusive; HCMV inh: inactive; Pf growth 96h: inactive; Pf growth 48h: inactive; Sm TGR block: inactive; SARS PLP yeast: inactive

What do the screens show for `COc1ccccc1OCC(=O)Nc1ccc(N2CCCCC2)cc1`?
HCV inh: inactive; HCMV inh: inactive; Pf growth 96h: inactive; Pf growth 48h: inactive; Sm TGR block: inactive; SARS PLP yeast: inactive

What do the screens show for `COCCNC(=O)/C(C#N)=C/c1c(N2CCN(c3ccc(OC)cc3)CC2)nc2c(C)cccn2c1=O`?
HCV inh: inactive; HCMV inh: inactive; Pf growth 96h: inconclusive; Sm TGR block: inactive; SARS PLP yeast: inactive

Results for O=C(NC1CCCC1)C(c1ccccc1)N(C(=O)c1ccco1)C1CCCC1 (centres undefined) ?
HCV inh: inactive; HCMV inh: -78; Pf growth 96h: inactive; Pf growth 48h: inconclusive; Sm TGR block: inactive; SARS PLP yeast: inactive

What do the screens show for `CC(C)(C)c1ccc(S(=O)(=O)Nc2noc3ccccc23)cc1`?
HCV inh: inactive; HCMV inh: inactive; Pf growth 96h: inconclusive; Sm TGR block: inactive; SARS PLP yeast: inactive

Results for O=C(N[C@@H](Cc1ccccc1)c1nc2ccccc2[nH]1)c1cc([N+](=O)[O-])ccc1Cl ?
HCV inh: inactive; HCMV inh: inactive; Pf growth 96h: inconclusive; Pf growth 48h: 15µM; Sm TGR block: inactive; SARS PLP yeast: inactive

What do the screens show for `Cc1cc(NC(=O)CSc2nnc(C(F)(F)F)n2C)no1`?
HCV inh: inactive; HCMV inh: inactive; SARS PLP yeast: inactive

Results for CN1CCN(C(=O)c2ccc(Cl)cc2)CC1 ?
HCV inh: inactive; HCMV inh: inactive; Pf growth 96h: 2.62µM; Pf growth 48h: inactive; Sm TGR block: inactive; SARS PLP yeast: inactive

How did Cn1cccc1Cc1nnc(SCC(=O)Nc2cccc(Cl)c2)n1-c1ccc(F)cc1 do in these assays?
HCV inh: inactive; HCMV inh: inactive; Pf growth 96h: 8.3µM; Pf growth 48h: inconclusive; Sm TGR block: inactive; SARS PLP yeast: inactive

How did COc1ccc(-c2nc(NC(=O)Cn3ccc(C(F)(F)F)n3)sc2C)cc1 do in these assays?
HCV inh: inconclusive; HCMV inh: inactive; Pf growth 96h: 13.1µM; Sm TGR block: inactive; SARS PLP yeast: inactive

How did O=C(CCc1nc(-c2ccc(F)cc2)no1)Nc1cccc(C(=O)NC2CC2)c1 do in these assays?
HCV inh: 14µM; HCMV inh: inactive; SARS PLP yeast: inactive

How did O=C(COC(=O)c1nc(Cl)ccc1Cl)Nc1cccc(S(=O)(=O)N2CCOCC2)c1 do in these assays?
HCV inh: inactive; HCMV inh: inactive

What do the screens show for `O=C1N/C(=C/c2ccco2)C(=O)N1Cc1ccccc1F`?
HCV inh: inactive; HCMV inh: inactive; Pf growth 96h: inconclusive; Pf growth 48h: inactive; Sm TGR block: 56µM; SARS PLP yeast: inactive

How did C=CCN(CC=C)C(=O)C(=O)c1ccn(-c2c(C)csc2C(=O)OC)c1 do in these assays?
HCV inh: inactive; HCMV inh: inactive; Pf growth 96h: inconclusive; Pf growth 48h: inconclusive; Sm TGR block: inactive; SARS PLP yeast: inactive

What do the screens show for `N#Cc1nc(COc2ccc(F)cc2)oc1NCCCn1ccnc1`?
HCV inh: inactive; HCMV inh: inactive; Pf growth 96h: inactive; Pf growth 48h: inactive; Sm TGR block: inactive; SARS PLP yeast: inactive
